Consider nine compounds from the supplement of paper PMC13380429.

The assay relates to Vero E6 infected with SARS-CoV-2. The assay can be described thus: morphology score (similarity to uninfected cells); higher = more like uninfected cells. The settings on record: 24 h.
The compound `CC(=O)[C@@]12O[C@](C)(c3ccccc3)O[C@@H]1C[C@H]1[C@@H]3CCC4=CC(=O)CC[C@]4(C)[C@H]3CC[C@@]12C` [algestone-acetophenide] (10 µM) displayed a morphology score of 0.363.

Compound `COc1ccc([C@]2(C#N)CC[C@@H](C(=O)O)CC2)cc1OC1CCCC1` [cilomilast] (10 µM) had a morphology score of 0.246.

`COc1cc(S(C)(=O)=O)ccc1Nc1nc2ccc(-c3ccc(NC(=O)[C@H](C)c4ccc(F)cc4)cc3)cn2n1` (10 µM) gave a morphology score of -0.122.

In turn, `CCCCOC(=O)c1ccc(N)cc1` [butamben] (10 µM) showed a morphology score of 0.102.

As for `CC(=O)O[C@H]1C[C@H](O[C@H]2[C@@H](O)C[C@H](O[C@H]3[C@@H](O)C[C@H](O[C@H]4CC[C@@]5(C)[C@H](CC[C@@H]6[C@@H]5C[C@@H](O)[C@]5(C)[C@@H](C7=CC(=O)OC7)CC[C@]65O)C4)O[C@@H]3C)O[C@@H]2C)O[C@H](C)[C@H]1O[C@@H]1O[C@H](CO)[C@@H](O)[C@H](O)[C@H]1O` [lanatoside-C] (0.833333 µM), the morphology score was -0.0895.

Take `COc1cc(COc2cc(N)c(Cl)cc2C(=O)CCC2CCN(CCNS(C)(=O)=O)CC2)cc(OC)c1` (0.833333 µM): the morphology score was determined as 0.265.

Regarding `CO/N=C(\C(=O)N[C@@H]1C(=O)N2C(C(=O)O)=C(COC(N)=O)CS[C@H]12)c1ccco1` (10 µM), the morphology score was 0.0841.

The compound `CC(C)Nc1cccnc1N1CCN(C(=O)c2cc3cc(NS(C)(=O)=O)ccc3[nH]2)CC1` [delavirdine] (10 µM) yielded a morphology score of 0.0195.

With `O=C(CNC(=O)c1cccc(C(F)(F)F)c1)N[C@@H]1CCN(Cc2ccc(Cl)cc2)C1` [teijin-compound-1] (10 µM), the morphology score was -0.116.
